Source: PubChem
Dicer inh: blocks human Dicer maturation of pre-miR-21; Q9UPY3; cat-ELCCA pre-miR-21 Dicer processing, chemiluminescence; hits give high values; z-score at 25 µM; 47,000 compounds, 6% hits; AID 1347074; in the data active = z-score above about 3, passing the limit was not always enough;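 note: plate controls were vehicle for no effect and no enzyme for full effect; higher signal means more uncleaved substrate so more Dicer inhibition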
Target sequence (Q9UPY3 whole entry, looked up): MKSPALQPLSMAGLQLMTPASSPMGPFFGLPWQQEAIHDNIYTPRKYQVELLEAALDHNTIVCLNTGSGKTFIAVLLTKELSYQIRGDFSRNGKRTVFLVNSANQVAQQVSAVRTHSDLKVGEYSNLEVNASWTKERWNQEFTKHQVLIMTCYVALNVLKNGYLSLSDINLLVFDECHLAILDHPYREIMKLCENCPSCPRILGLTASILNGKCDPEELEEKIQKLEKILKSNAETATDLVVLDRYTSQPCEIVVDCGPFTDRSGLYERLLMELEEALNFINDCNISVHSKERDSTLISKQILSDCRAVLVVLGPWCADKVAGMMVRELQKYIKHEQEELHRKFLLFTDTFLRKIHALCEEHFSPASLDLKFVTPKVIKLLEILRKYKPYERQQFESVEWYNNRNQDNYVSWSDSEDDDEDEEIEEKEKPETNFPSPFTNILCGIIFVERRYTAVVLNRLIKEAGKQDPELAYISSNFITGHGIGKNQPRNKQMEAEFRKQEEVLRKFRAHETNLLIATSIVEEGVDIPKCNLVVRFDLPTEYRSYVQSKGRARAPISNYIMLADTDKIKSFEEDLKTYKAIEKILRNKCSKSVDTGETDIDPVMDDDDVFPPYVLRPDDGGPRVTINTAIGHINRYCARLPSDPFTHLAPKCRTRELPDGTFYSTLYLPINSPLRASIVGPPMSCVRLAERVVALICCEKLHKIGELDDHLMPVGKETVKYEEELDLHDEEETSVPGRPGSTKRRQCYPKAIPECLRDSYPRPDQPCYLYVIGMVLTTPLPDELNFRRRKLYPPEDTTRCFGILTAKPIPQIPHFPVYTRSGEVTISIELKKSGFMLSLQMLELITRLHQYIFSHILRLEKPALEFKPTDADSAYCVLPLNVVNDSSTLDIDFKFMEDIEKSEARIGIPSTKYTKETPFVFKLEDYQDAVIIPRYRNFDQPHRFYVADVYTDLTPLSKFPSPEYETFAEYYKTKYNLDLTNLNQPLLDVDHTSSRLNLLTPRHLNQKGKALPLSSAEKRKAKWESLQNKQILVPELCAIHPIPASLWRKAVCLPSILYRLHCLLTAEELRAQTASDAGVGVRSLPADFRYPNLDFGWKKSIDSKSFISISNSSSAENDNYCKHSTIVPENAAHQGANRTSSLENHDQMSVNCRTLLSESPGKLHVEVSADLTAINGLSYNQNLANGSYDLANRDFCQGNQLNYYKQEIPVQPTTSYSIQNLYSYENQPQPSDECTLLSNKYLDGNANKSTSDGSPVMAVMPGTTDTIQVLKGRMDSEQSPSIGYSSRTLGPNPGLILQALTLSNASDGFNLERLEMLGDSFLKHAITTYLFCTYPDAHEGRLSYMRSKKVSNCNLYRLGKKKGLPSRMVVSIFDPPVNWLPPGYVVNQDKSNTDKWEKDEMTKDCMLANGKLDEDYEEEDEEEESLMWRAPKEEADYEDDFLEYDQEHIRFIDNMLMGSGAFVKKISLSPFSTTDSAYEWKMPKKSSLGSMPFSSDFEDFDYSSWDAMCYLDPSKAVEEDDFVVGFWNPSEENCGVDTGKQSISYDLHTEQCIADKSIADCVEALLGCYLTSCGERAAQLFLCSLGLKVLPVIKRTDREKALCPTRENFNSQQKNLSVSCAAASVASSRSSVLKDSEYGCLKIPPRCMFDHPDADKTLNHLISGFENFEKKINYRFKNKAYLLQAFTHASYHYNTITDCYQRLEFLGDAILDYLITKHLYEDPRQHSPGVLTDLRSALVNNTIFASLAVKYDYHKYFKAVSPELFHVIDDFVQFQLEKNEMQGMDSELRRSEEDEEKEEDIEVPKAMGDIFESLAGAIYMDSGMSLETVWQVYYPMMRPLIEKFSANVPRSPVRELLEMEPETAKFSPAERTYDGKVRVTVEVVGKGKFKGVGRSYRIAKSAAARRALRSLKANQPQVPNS
* = called active by the depositor. Shown is part of a subset that was picked to be rich in hits.

SMILES	Dicer inh
O=c1[nH]nc(Sc2ncc([N+](=O)[O-])s2)n1C1CCCCC1	-0.19
Cc1nc(C(F)(F)F)ccc1C(=O)NCCNC(=O)OC(C)(C)C	4.36*
CCOC(=O)c1cc(NC(=O)Nc2ccccc2)ccc1Oc1cncc(Cl)c1	-0.34
c1ccc(-c2csc3ncnc(N4CCCN(c5nc6ccccc6s5)CC4)c23)cc1	-1.51
CSc1sc(C#N)c2c1/C(=N\O)CCC2	4.4*
CC12CN3CC(C)(CN(C1)C3c1ccccc1Cl)C2 (configuration not stated)	0.7
COC(=O)C1=C(C)NC2=C(C(=O)CCC2)C1c1ccc(C(=O)OC)cc1 (configuration not stated)	-0.18
Clc1nc(NCCN2CCOCC2)nc(NC2CCCCC2)n1	1.69
CC(C)NC(=O)c1cnn(C)c1-n1cccc1	-0.55
COc1cc(SC)ccc1C(=O)Nc1nc2ccc(S(C)(=O)=O)cc2s1	1.59
NN=C1c2cc([N+](=O)[O-])ccc2-c2ccc([N+](=O)[O-])cc21	-0.66
C/C(=N\NC(=S)Nc1ccc(C(C)C)cc1)c1ccco1	3*
Cc1cc2n(n1)C(c1sccc1C)Nc1ccccc1-2 (configuration not stated)	1.19
N#CC1=C(SCC(=O)Nc2ccc(Cl)cc2)NC(=O)CC1c1cccs1 (configuration not stated)	-2.82
O=S(=O)(c1ccccc1)n1nc(-c2ccccc2)nc1NCc1ccc(Cl)cc1	-1.74
CC1(C)OC(=O)C(=C2C3C4CC5C2C2C3CC4C52)C(=O)O1 (configuration not stated)	0.7
COc1ccc(OC2C(=O)N(Cc3ccc(F)cc3)C2c2ccc3c(c2)OCO3)cc1 (configuration not stated)	3.63*
Nc1ccc(-c2nc3cc4sc(-c5ccc(N)cc5)nc4cc3s2)cc1	-2.07
CCCCCOc1cccc(C2c3c(oc4ccccc4c3=O)C(=O)N2c2nnc(C)s2)c1 (configuration not stated)	-1.14
CCOc1ccc2c(c1)C(C)=CC(C)(C)N2S(=O)(=O)c1ccc(Cl)cc1	0.79
Cc1ccc(-c2nnc(-c3ccc(Br)cc3)o2)cc1	3.77*
COc1ccc(-c2nc3c4c5c(sc4ncn3n2)CCCCC5)cc1OC	1.11
CC1(C)CC(=O)C2=C(C1)c1c(ccc3ccccc13)NC2c1ccccc1 (configuration not stated)	2.97
COc1ccc(C(N)=O)cc1OC(C)C	-1.24
CCc1ccc(C2C3=C(Nc4c2c(=O)n(C)c(=O)n4C)c2ccccc2C3=O)cc1 (configuration not stated)	-2.23
SMILES	Dicer inh
COc1ccc(Cl)cc1NC(=O)C(=O)NCC1CCCO1 (configuration not stated)	-0.43
CC1CC(NC(=S)NC2CC3CC2C2C=CCC32)CC(C)(C)C1 (configuration not stated)	3.11*
CCCCC#Cc1cncc(C(=O)N/N=C/c2ccccc2)c1	-0.3
N#Cc1c(SCC(=O)c2ccc(Cl)cc2)nc2c(c1-c1cccs1)CCCC2	-0.5
Cc1nc(-c2cccs2)sc1C(=O)NNC(=O)Nc1ccc(Cl)cc1	0.9
Cc1cc(N/N=C/c2ccc(Cl)cc2)nc2c1c(C)nn2C	0.93
COC(=O)c1cc(S(=O)(=O)N2CCSC2)oc1C	0.34
C#CCOc1c(Cl)cccc1Cl	2.63
N#CC(=S)CC(=O)c1ccc(Cl)cc1	-1.87
NC1=NC(c2ccncc2)n2c(nc3ccccc32)N1 (configuration not stated)	0.89
CCCNc1nc2c(c(=O)[nH]c(=O)n2C)n1CCO	1.13
C=C1c2cccc(O)c2C(O)=C2C(=O)[C@]3(O)C(O)=C(C(N)=O)C(=O)[C@@H](N(C)C)[C@@H]3[C@@H](O)[C@H]12	22.5*
c1ccc(Cc2nc3ccc4[nH]snc4c3n2)cc1	0.43
CCOC(=O)C1(C)C=C(Nc2ccc(OC)cc2)C(=O)N1c1ccc(OC)cc1 (configuration not stated)	0.34
CSc1nnc2c(n1)OC(c1cccc(F)c1)N(C(C)=O)c1ccccc1-2 (configuration not stated)	0.38
CCOC(=O)Nc1ccccc1C(=O)OC	5.39*
CC(C)n1cc(-c2nc(-c3ccc(Cl)cc3)cs2)c(=O)n(Cc2ccccc2)c1=O	-0.66
CCN(CC)CCOc1c(Br)ccc2c1sc1nc3n(c(=O)c12)CCC3	4.08*
COc1ccc(OCc2nc(-c3cccs3)no2)cc1	0.06
COC(=O)C(CCSC)NS(=O)(=O)c1cc(C(F)(F)F)cc(C(F)(F)F)c1 (configuration not stated)	4.85*
NC(=S)c1ccc(OCC(F)(F)F)nc1	-2.3
CC1=C(C(=O)OCCc2ccccc2)C(c2ccsc2)C2=C(CC(C)(C)CC2=O)N1 (configuration not stated)	-0.99
CN(C)c1ccc(NC(=O)c2cccs2)cc1	3.25*
CSc1ccc(CN2CCN(S(=O)(=O)c3ccccc3)CC2)cc1	2.36
COc1ccc(C2C3CCc4ccccc4C3=NN2C(=S)NCc2ccccc2)cc1 (configuration not stated)	-2.25
SMILES	Dicer inh
O=c1oc2c(-c3cccc(Cl)c3)cc(O)cc2s1	6.23*
Cc1ccc(S(=O)(=O)Oc2c(-c3ccccc3)c(=O)n(C)c3ccccc23)cc1	-1.1
Clc1ccccc1CN1CCN(Cc2cccnc2)CC1	1.38
N/C(CS(=O)(=O)Cc1ccco1)=N\O	4.46*
Cc1cccc(NC(NC(=O)c2ccccc2C)(C(F)(F)F)C(F)(F)F)n1	-0.26
Cc1ccc2ccc(C(Nc3ccccn3)c3cccc(Br)c3)c(O)c2n1 (configuration not stated)	-0.92
CC(=O)c1csc(Nc2ccccc2Cl)n1	1.25
CN1NC(c2ccc(Cl)cc2)/C(=N\OC(=O)c2ccc(Cl)cc2)SC1=S (configuration not stated)	-0.02
CCCCOC(=O)C(C)Oc1ccc2c(=O)c(Oc3ccccc3Br)coc2c1 (configuration not stated)	-0.22
O=C(NCc1cccc(Cl)c1)c1nc2c(nnn2CC2CCCO2)c(=O)[nH]1 (configuration not stated)	1.84
Cc1ccc(C(=O)COC(=O)c2cc(Cl)ccc2O)cc1C	3.99*
O=C(c1cc(-c2ccc3c(c2)OCO3)nc2ccccc12)N1CCN(Cc2ccc3c(c2)OCO3)CC1	1.39
Cc1nn(-c2ccccc2)c2nc(-c3ccco3)cc(C(F)(F)F)c12	0.61
COc1ccc2c(=O)c(-c3ccc(Cl)cc3)c(C(F)(F)F)oc2c1	-0.51
CCOc1cc(C2Nc3cccc4cccc(c34)N2)ccc1O	2.86
COc1cccc(C2c3c(oc4cc(C)c(C)cc4c3=O)C(=O)N2c2nccs2)c1 (configuration not stated)	1.11
Cc1sc2nc(C)n(/N=C/c3cccs3)c(=O)c2c1C	1.93
COC(=O)CSc1cc(C)nc(N)n1	-0.59
COC(=O)c1sc(N2C(=O)c3oc4cc(C)c(C)cc4c(=O)c3C2c2cccc(OC)c2)nc1C (configuration not stated)	1.54
O=[N+]([O-])C1=Cc2cc(Cl)ccc2OC1c1ccccc1Cl (configuration not stated)	3.97*
COC(=O)c1sccc1N/N=C(\C#N)S(=O)(=O)c1cccs1	7.18
Cc1cnc(NC(=O)c2cc(Cl)sc2Cl)c(C)n1	0.73
O=C(CSc1n[nH]c(-c2ccccc2Cl)n1)c1ccc(O)c(O)c1	4.89*
COc1ccc(C2C(C(=O)OCC3CCCO3)=C(C)NC3=C2C(=O)CC(C)(C)C3)cc1O (configuration not stated)	-0.23
COc1ccc2c(c1)nc(SCc1ccccc1)n2C	2.17
S=C(NCc1ccco1)N/N=C1\CSCc2ccccc21	-2.54
